Screening data from PubChem.
JMJD2E inh – qHTS Assay for Inhibitors of Human Jumonji Domain Containing 2E (JMJD2E). 1.6% of 230,000 active. AID 2147, 2009. Potency, µM (series often up to 57.1 µM), for the others: at the top dose activity change, negative = inhibition, actives largely listed as inhibitors. Lysine-specific demethylase 4E (Homo sapiens), B2RXH2. JMJD2E catalytic domain, FDH-coupled NADH fluorescence (FDH is formaldehyde dehydrogenase);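 note: potency is the fitted concentration of half-maximal effect; 0% = wells with enzyme and -100% = buffer wells without enzyme; nearly all actives have a fitted effect of over 50% in size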
Target sequence (B2RXH2 1-337 limits assumed): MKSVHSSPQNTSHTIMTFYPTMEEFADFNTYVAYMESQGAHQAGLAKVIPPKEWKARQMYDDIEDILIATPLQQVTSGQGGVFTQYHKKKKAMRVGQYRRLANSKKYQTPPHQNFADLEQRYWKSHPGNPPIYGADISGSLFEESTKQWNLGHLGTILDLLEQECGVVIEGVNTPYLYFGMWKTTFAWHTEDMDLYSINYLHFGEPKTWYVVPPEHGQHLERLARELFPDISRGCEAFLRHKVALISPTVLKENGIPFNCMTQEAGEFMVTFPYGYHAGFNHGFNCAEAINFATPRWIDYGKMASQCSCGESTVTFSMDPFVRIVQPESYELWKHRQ
Sfp inh – qHTS Assay for Inhibitors of Bacillus subtilis Sfp phosphopantetheinyl transferase (PPTase). 4'-phosphopantetheinyl transferase ffp (Bacillus subtilis), Q9F4F7. Biochemical Sfp PPTase activity, qHTS. Potency, µM, for inactives: largest response in the series, negative = inhibition, hits mostly inhibitors. 3.5% of 310,000 active. AID 1490, 2009;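 note: the enzyme is Sfp with the accession as filed and its product quenches rhodamine fluorescence; potency is the fitted concentration of half-maximal effect; 0% = enzyme reaction without inhibitor and -100% = no enzyme wells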
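Fluorescence-quenching assay with 15 nM Sfp, 5 uM rhodamine-CoA and 12.5 uM BHQ-2-labelled ybbR peptide in pH 7.6 Hepes/MgCl2 buffer. Enzyme was pre-incubated with compound for 15 min at room temperature. Rate was taken from the 30-min fluorescence change (525/598 nm).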
Coupling enz – qHTS Assay for Inhibitors of Fructose-1,6-bisphosphate Aldolase from Giardia Lamblia: Coupling assay counterscreen. coupling enzyme system counterscreen, AmpLite Red fluorescence. 0.67% of 290,000 active. activity change, negative = inhibition, % at 58.2 µM, hits read low; in the data active = activity change below about -30%
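Counterscreen lacking aldolase: glyceraldehyde-3-phosphate coupling-enzyme reagent preincubated 10 min at RT with compound (at 57.5 uM final), then substrate/coupling system with AmpLite Red added; fluorescence read at 525/598 nm after 20 min RT.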
Tau ThT inhib – qHTS for Inhibitors of Tau Fibril Formation, Thioflavin T Binding; recombinant tau K18 P301L, heparin-induced fibrillization, ThT fluorescence; Microtubule-associated protein tau (Homo sapiens), P10636; Potency, µM (highest dose often 57.4 µM), inactives show at the highest dose activity, negative = inhibition, hits mostly inhibitors; AID 1460, 2008; 2.1% of 270,000 active; note: potency is the fitted concentration of half-maximal effect; nearly all actives have a fitted effect of over 55% in size
Target sequence (P10636 561-689 P618L limits assumed): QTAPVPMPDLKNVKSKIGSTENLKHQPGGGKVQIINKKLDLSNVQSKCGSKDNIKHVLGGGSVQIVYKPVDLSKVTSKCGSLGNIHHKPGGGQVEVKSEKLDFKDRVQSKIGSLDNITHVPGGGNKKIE
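Fibril formation assay: tau K18 P301L at 15 uM with trace Alexa 594 label, heparin inducer 20 uM, pH 7 sodium acetate buffer, 37 C for 6 hr; endpoint ThT signal.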
Tau fluor cs – Counterscreen qHTS for Inhibitors of Tau Fibril Formation, Fluorescence Polarization; tau K18 P301L Alexa594 fluorescence, heparin fibrillization; Potency, µM (titrated, usually from 57.7 µM), inactives show at the top dose activity change, negative = decrease; 0.93% of 280,000 active; AID 1463, 2008; note: potency is the fitted concentration of half-maximal effect; nearly all actives have a fitted effect of over 55% in size
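Human tau K18 P301L (15 uM unlabeled, 0.24 uM Alexa 594-labeled) in 100 mM sodium acetate pH 7 with 20 uM heparin, 6 hr at 37 C. ThT 30 uM added, 1 hr ambient; Alexa 594 FP and total fluorescence read at 555/632 nm.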
Tau FP inhib – qHTS for Inhibitors of Tau Fibril Formation, Fluorescence Polarization | AID 1468, 2008 | K18 P301L tau heparin fibrillization, Alexa594 FP, 6 h | 0.39% of 280,000 active | Potency, µM (top dose mostly 57.7 µM), without a hit: at the highest dose activity, negative = inhibition, usual class: inhibitors | Microtubule-associated protein tau (Homo sapiens), P10636; note: potency is the fitted concentration of half-maximal effect; nearly all actives have a fitted effect of over 55% in size
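Quantitative HTS format: compounds meet 15 uM recombinant K18 P301L tau and Alexa 594-tau tracer in 100 mM sodium acetate pH 7; 20 uM heparin triggers fibrillization at 37 C over 6 hr; FP gives the signal.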
* = called active by the depositor; ? = inconclusive; nt = not tested or not shown; [ ] = another dose, or the depositor's remark. Rows were chosen to be rich in hits. Some 5.3% of all compounds tested hit in one or more screens of this group. Unless noted, calls come from the whole dose curve; as a rule, active = well fitted curve in the direction sought with a large enough effect; inconclusive = small, poorly fitted or top-dose-only effect, or another doubt; inactive = no such curve, though single readings can be large; an effect the other way counts as inactive or inconclusive. Unless noted, % is set by controls: 0 for no effect and ±100 for the full control effect.

SMILES	JMJD2E inh	Sfp inh	Coupling enz	Tau ThT inhib	Tau fluor cs	Tau FP inhib
Nc1ncnc2oc(-c3ccco3)c(-c3ccco3)c12	?	20µM*	-30.8*	20µM*	?	?
CCc1ccc(NC(=S)Nc2cccc3cnccc23)cc1	?	22.4µM*	-49.2*	?	?	?
O=C(O)CCCN1C(=O)/C(=C\c2ccco2)SC1=S	?	17.8µM*	-9.5	22.4µM*	-29.2%	?
COC(=O)c1cc(CSc2nnc(NC3CCCCC3)s2)oc1C	5.7%	31.6µM*	1.5	-16.2%	-4.6%	4.2%
CCOC(=O)c1c(-c2ccccc2)csc1NC(=O)/C(C#N)=C/c1ccc(O)c(OC)c1	3.3%	?	0.0	?	12.6µM*[quencher]	16.9%
O=C(Nc1cccn(Cc2c(F)cccc2Cl)c1=O)NC1CCCCC1	?	?	-35.2*	-14.6%	-15.9%	1.4%
COc1ccc(OC)c(NC(=S)NCCCN2CCOCC2)c1	-8.0%	50.1µM*	-0.6	1.3%	1.1%	-4.4%
c1ccc(CNc2ccnc(-c3cccnc3)n2)cc1	nt	-22.4%	-1.2	nt	nt	nt
CC1(C)CC(=O)c2sc(NC(=O)c3ccc4ncsc4c3)nc2C1	-17.6%	50.1µM*	3.1	-1.4%	1.7%	1.4%
COc1ccc2occ(C(=O)c3ccccc3)c2c1	1.1%	?	-2.0	-4.0%	-1.6%	-1.8%
c1ccc(CNc2nc(NCc3ccccc3)c3ccccc3n2)cc1	?	14.1µM*	-0.7	?	?	-12.7%
COc1ccc2nc(N=NC3=C(O)CC(C)(C)CC3=O)sc2c1	?	?	1.6	15.8µM*	-21.8%	3.3%
CCOC(=O)CSC1=C(C#N)C(c2ccccc2OCC)C(C#N)C(=O)N1 (stereo not given)	-1.6%	?	9.8	?	-19.0%	-5.0%
Cc1c(C(=O)N(C)C)c2cc(Cl)ccc2n1O	-4.7%	3.2%	0.4	-11.9%	-4.4%	-5.8%
Oc1ccc(C2Nc3cccc4cccc(c34)N2)c(O)c1	-2.3%	-19.8%	-8.2	14.1µM*	7.94µM*[quencher]	?
CCc1ccc(NC(=O)C(Cc2ccccc2)NS(=O)(=O)c2ccc3c(c2)c(=O)n(C)c(=O)n3C)cc1 (stereo not given)	nt	nt	nt	-0.9%	?	-7.1%
C=CCOC(/C=C/c1ccccc1)CC (stereo not given)	nt	-0.4%	3.1	nt	nt	nt
COc1ccccc1-c1cc2nc(C)c(CCC(=O)NCCc3cccc(C)c3)c(C)n2n1	nt	nt	nt	?	-14.4%	-8.7%
Cn1c(=O)c2cc(NCc3ccccc3)nnc2n(C)c1=O	-2.4%	?	-59.1*	0.7%	3.4%	-6.1%
CN(c1ccc(Cl)cc1)c1cc(=O)n(C)c2ccccc12	-7.3%	-13.0%	1.9	?	-15.0%	?
COc1ccc(S(=O)(=O)N2CCC(N3CCCCC3)CC2)cc1	-28.4%	?	0.5	-12.3%	-3.1%	-0.9%
O=C(Nc1cccc(NC(=O)c2cccc(Cl)c2)c1)c1cccnc1	nt	27.6%	-3.5	nt	nt	nt
Cc1ccc(SC(CC(=O)c2ccc(F)cc2)C(=O)O)cc1 (stereo not given)	nt	50.1µM*	5.8	nt	nt	nt
CCOC(=O)N/N=C1/C[C@@H](O)[C@@H](O)[C@@H]2[C@@H]3C(=O)N(c4cccc(Oc5ccccc5)c4)C(=O)[C@H]3CC[C@H]12	nt	3.4%	2.1	0.6%[11.5 µM]	-1.5%[11.6 µM]	?
O=C(Cc1nc2ccccc2[nH]1)c1ccc([N+](=O)[O-])cc1	?	15.8µM*	0.2	15.8µM*	?	?
SMILES	JMJD2E inh	Sfp inh	Coupling enz	Tau ThT inhib	Tau fluor cs	Tau FP inhib
C/C=C\C=C/C(=O)Nc1cccc(C2=NOC3(C2)C[C@H](C(N)=O)N(C(=O)CC)C3)c1 (stereo not given in full)	8.0%	12.6µM*	-8.8	-2.8%	11.3%	-2.9%
COc1ccc(CCNC(=O)CSc2ccc3ccccc3c2)cc1OC	-1.2%	-28.2%	-2.2	?	-16.5%	-2.4%
FC(F)(F)c1ccc2c(c1)NCC1CCCN21 (stereo not given)	42.4%	-6.9%	-3.3	?	?	-16.8%
C/C=C(/C)C(=O)O[C@H]1C[C@@]2(C)O[C@H]2[C@@H](OC(C)=O)C2(C)CC[C@@](O)(C(C)C)C12 (stereo not given in full)	nt	18.4%	-0.3	nt	nt	nt
Cc1nn(-c2ccccc2)c2c1C1(C(=O)N3c4c(cccc41)C(C)CC3(C)C)C(C#N)=C(N)O2 (stereo not given)	?	-8.0%	-58.5*	?	?	?
CC(C)Oc1ccc(CNC(=O)CCCN2C(=O)c3cccnc3Oc3ccc(Cl)cc32)cc1	nt	nt	nt	-3.2%	-9.0%	-0.1%
Cc1cnc(C(=O)O)c[n+]1[O-]	nt	-23.4%	0.6	nt	nt	nt
O=C(NC(=S)Nc1cccc2cnccc12)c1ccccc1	7.3%	44.7µM*	-28.7	4.3%	-1.1%	9.6%
CCc1cccc(C)c1NC(=O)CCCn1c(C)c2cnn(-c3ccccc3)c(=O)c2c1C	nt	nt	nt	-9.9%	-8.5%	1.5%
CCN1CCN(Cc2ccc(NC(=O)c3ccc(C)c(/C=C/c4cnc(Nc5cc(N6CCNCC6)nc(C)n5)cn4)c3)cc2C(F)(F)F)CC1	nt	56.2µM*	-3.6	nt	nt	nt
O=C(c1ccco1)[C@@H]1[C@@H]2C(=O)N(c3ccc(F)cc3)C(=O)[C@@H]2C2c3ccccc3C=CN21 (stereo not given in full)	-29.1%	-28.6%	-39.7*	25.1µM*	?	?
O=C(NNS(=O)(=O)c1ccc(Cl)cc1)c1ccc(S(=O)(=O)N2CCCCC2)cc1	-2.2%	-6.6%	0.2	-12.5%	-14.1%	4.9%
C=C1C=CS(=O)(=O)N(Cc2ccccc2)C1	nt	4.4%	5.1	nt	nt	nt
Cc1[nH]c2ccccc2c1[C@H]1[C@@H](CC#N)C1(C)C	-3.7%	?	-46.3*	-1.6%	?	?
COC(=O)c1cc2oc(C)cc2n1CC(=O)Nc1ccc(C(C)C)cc1	nt	nt	nt	?	?	1.0%
CN(C)c1cc2c(c(N(C)C)c1)C(=O)c1ccccc1C2=O	-1.8%	?	-16.2	7.1%	0.9%	0.6%
Cc1cccc(Cn2cnc3c(cnn3-c3ccc(Cl)cc3)c2=O)c1	nt	nt	nt	-5.7%	-1.3%	-11.9%
O=C(Cc1ccccc1)NNC(=S)Nc1ccccc1	3.6%	14.1%	1.3	-1.7%	6.6%	-3.9%
CC(C)(C)CC(=O)Nc1cccc(-c2cn3cccnc3n2)c1	?	18.0%	0.0	7.1%	8.1%	1.8%
